Results filed as inconclusive are left out. Unmarked numbers belong to inactive results. Calls come from the whole dose curve; as a rule, active = well fitted activation curve with a large enough effect; inconclusive = small, poorly fitted or top-dose-only effect; inactive = flat fitted curve, though single readings scatter.
Experiment: qHTS for Inhibitors of Cell Surface uPA Generation: FP59 Counterscreen for Cherry-picked Compounds; note: 0% is about no effect
Settings: FP59 anthrax toxin cytotoxicity counterscreen, cells; series mostly up to 115 µM; activity (protection from FP59): at the top concentration

Row | Compound | activity (protection from FP59) [%]
1 | Cc1cc(C)n(CCCNC(=O)c2ccc(C)o2)n1 | -1.64
2 | C[C@@H]1O[C@@H](O[C@@H]2C(=O)c3c(O)cc(O)cc3O[C@H]2c2ccc(O)c(O)c2)[C@H](O)[C@H](O)[C@H]1O | -1.41
3 | O=C(CN1CCCC1)Nc1cccc(Cl)c1Cl | -1.42
4 | O=C(CN1CCOC1=O)N1CCCC(Nc2ccc(F)c(F)c2)C1 (centres undefined) | -1.34
5 | C[C@@H](CSc1ccccc1)CN1CC[C@H](O)CCC1=O | -1.41
6 | COc1ccc(C[C@@H]2OC3(C=CC(=O)C=C3)O[C@H]2Cc2ccc(OC)cc2)cc1 | -1.61
7 | COc1ccc(NC(=O)/C(N=Nc2cc(S(=O)(=O)Nc3ccc(OC)cc3)ccc2OC)=C(\C)O)cc1 | -1.19
8 | Cc1nc2ncccn2c1-c1csc(Nc2ccc(S(N)(=O)=O)cc2)n1 | -0.455
9 | COc1cccc(C(=O)Cn2c(NCCCO)nc3ccccc32)c1 | -1.55
10 | CC(C(=O)Nc1nccs1)c1ccc([N+](=O)[O-])cc1 (centres undefined) | -1.23
11 | O=C(NNC(=O)c1cccnc1)c1ccncc1 | -1.3
12 | CC(C)NCC1CCc2cc(CO)c([N+](=O)[O-])cc2N1 (centres undefined) | -1.37
13 | COc1ccc(Nc2nc(-c3ccccc3)c(C(=O)Nc3cccnc3)s2)cc1 | -1.43
14 | COCCN(CCOC)c1nc(-c2ccc(C)cc2)nc2ccccc12 | -1.31
15 | CCOC(=O)C1(CCOc2ccccc2)CCN(Cc2ccc(O)c(OC)c2)CC1 | -1.37
16 | CN(C(=O)c1ccccc1C(=O)OCC(=O)NCc1ccccc1)C1CCCCC1 | -1.19
17 | COc1ccc(NC(=O)c2nn(C)c3c2CS(=O)(=O)c2ccccc2-3)cc1 | -1.36
18 | Cc1ccc(C)c(NC(=O)CCN2CCN(c3ccccc3F)CC2)c1 | -1.28
19 | COc1ccc(C(=O)NC(=S)Nc2ccc(NC(=O)c3ccco3)cc2)cc1[N+](=O)[O-] | -1.56
20 | CCN1CCCCC(=N/O)/C(=N/O)CCCC1 | -1.44

Row | Compound | activity (protection from FP59) [%]
21 | CCOC(=O)c1c(NC(=S)NC)sc2c1CCCC2 | 0.404
22 | Cc1cccn2c(CNCC(C)Oc3cccnc3)c(C(=O)N3CCOCC3)nc12 (centres undefined) | -1.42
23 | Cc1ccc(C2=NS(=O)(=O)N(C)C(C(=O)NC3CCCC3)=C2)cc1 | -1.45
24 | CCn1nc(NS(=O)(=O)c2ccccc2)c2cc3cc(C)ccc3nc21 | -1.52
25 | Cc1ccc(Cl)c(N/C=C/C(=O)c2ccccc2)c1 | -1.59
26 | CCOc1cc(/C=N/Nc2cc(C)nc3ccc(C)cc23)ccc1O | -1.03
27 | Cc1cc(C)cc(S(=O)(=O)c2cn(C)c3cc(N4CCN(C)CC4)c(F)cc3c2=O)c1 | -1.55
28 | O=C(c1ccccn1)C1CCCN(Cc2cn[nH]c2-c2cc3ccccc3o2)C1 (centres undefined) | -1.18
29 | Cc1ccc(S(=O)(=O)N(C)c2ccc(OC(=O)c3ccc(=O)[nH]c3)cc2)cc1 | -1.51
30 | COc1ccc(CNCCC2(C(C)C)CCOC(C)(C)C2)cc1 (centres undefined) | -1.52
31 | O=C(CC1(O)C(=O)Nc2ccccc21)c1cccc(Br)c1 (centres undefined) | -1.33
32 | CC(C)Cn1cnc2c(N)nc3ccccc3c21 | -0.237
33 | CCOC(=O)C(CC)n1cnc2c(nnn2-c2ccccc2)c1=O (centres undefined) | -0.667
34 | CCC(C)C(NC(=O)c1ccccc1)C(=O)Nc1ccc(S(=O)(=O)Nc2cc(C)nc(C)n2)cc1 (centres undefined) | -1.41
35 | CCOC(=O)CC(=O)CSc1nc2c(C)c(C)ccc2cc1C | 0.302
36 | COc1cccc(C(=O)NCC(c2ccco2)N2CCc3ccccc3C2)c1 (centres undefined) | -1.3
37 | CCOC(=O)c1ccccc1N=Cc1c(O)c2ccccc2oc1=O | -1.49
38 | CCN(CC)S(=O)(=O)c1ccc(C(=O)Nc2cccc(C)c2)cc1 | -0.293
39 | CCOc1cc(/C=C(\C#N)C(=O)NCc2cccnc2)ccc1O | -1.4

— PubChem BioAssay AID720517 (National Center for Advancing Translational Sciences (NCATS), 2013)
